Screens: PubChem, Pan Lab, Icahn School of Medicine at Mount Sinai
Shown is part of a subset that was picked to be rich in hits.
RBX1-CUL1 inh: human ROC1-CUL1 E3 ligase inhibition | in vitro K48 di-Ub FRET, acceptor:donor ratio, 45 min | AID 1347404 | hit rate 0.6% among 140,000 | inhibition, % at 10 µM; in the data active = inhibition above about 25%
Target sequence (P62877 whole entry, looked up): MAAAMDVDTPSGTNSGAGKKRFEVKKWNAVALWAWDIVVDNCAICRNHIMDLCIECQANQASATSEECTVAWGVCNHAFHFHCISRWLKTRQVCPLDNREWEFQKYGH
Target sequence (Q13616 whole entry, looked up): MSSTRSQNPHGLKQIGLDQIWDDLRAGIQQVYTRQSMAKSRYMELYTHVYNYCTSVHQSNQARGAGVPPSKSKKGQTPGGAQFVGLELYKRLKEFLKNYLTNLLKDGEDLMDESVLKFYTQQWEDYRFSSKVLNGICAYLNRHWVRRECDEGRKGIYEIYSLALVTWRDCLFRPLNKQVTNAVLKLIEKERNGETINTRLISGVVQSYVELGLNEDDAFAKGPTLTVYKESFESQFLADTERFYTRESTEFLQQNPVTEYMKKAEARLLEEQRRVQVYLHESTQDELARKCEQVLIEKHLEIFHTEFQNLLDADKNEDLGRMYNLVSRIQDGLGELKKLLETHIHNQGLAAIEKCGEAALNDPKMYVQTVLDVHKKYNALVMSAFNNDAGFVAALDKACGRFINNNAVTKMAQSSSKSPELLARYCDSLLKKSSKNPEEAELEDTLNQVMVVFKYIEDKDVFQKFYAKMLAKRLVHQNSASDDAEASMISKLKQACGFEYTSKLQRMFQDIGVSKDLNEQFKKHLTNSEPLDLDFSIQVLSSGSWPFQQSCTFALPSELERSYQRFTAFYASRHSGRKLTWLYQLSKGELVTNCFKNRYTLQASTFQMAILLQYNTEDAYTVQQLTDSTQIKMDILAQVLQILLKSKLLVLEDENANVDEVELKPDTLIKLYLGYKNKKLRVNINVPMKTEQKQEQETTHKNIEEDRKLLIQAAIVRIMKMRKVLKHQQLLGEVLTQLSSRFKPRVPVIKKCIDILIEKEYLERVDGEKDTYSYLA
Starred values were filed as active, the others as inactive.

SMILES	RBX1-CUL1 inh
CC(C)CCN(C)c1ccc(/C=C2/C(=O)NN(c3ccc(Br)cc3)C2=O)cc1	0
CCOc1cc(CNc2ccc(O)cc2)cc(Br)c1OCc1cccs1	75*
CCN1CC=C2C(C#N)C(=N)C(C#N)(C#N)C(c3cc(OC)c(OC)c(OC)c3)C2C1 (stereo not given)	-1
CCOc1ccc(C2=Nc3ncnn3C(c3cc(Br)ccc3F)C2)cc1Cl (stereo not given)	-1
COc1ccc(OCc2nc(C(=O)N3CCc4ccccc4C3)co2)cc1	10
CSc1cc(-c2ccccc2)nc(N)n1	5
CCOc1ccc(S(=O)(=O)N2CCC(Cc3ccccc3)CC2)cc1	59*
CCOC(=O)C(Cc1c[nH]c2ccccc12)NC(=O)COc1ccc(CC)cc1 (stereo not given)	0
NS(=O)(=O)c1ccc(CNC(=O)/C=C/c2c(Cl)cccc2Cl)cc1	16
O=C(CSc1nc2c(c(=O)[nH]1)CN(Cc1ccc3c(c1)OCO3)CC2)Nc1ccccc1Cl	-3
Nc1nc(-c2ccccc2)c(Cl)nc1-c1ccccc1	5
COc1nc(Cl)cn(-c2ccc(C)cc2)c1=O	3
COc1ccc(F)c(CC2(CCC(=O)N3CCN(Cc4ncccc4C)CC3)CCC(=O)N2)c1 (stereo not given)	-6
COc1ccc(CCNC(=O)CN2C(=O)COc3ccc(C)cc32)cc1OC	0
COC(=O)c1scc([N+](=O)[O-])c1-c1c([N+](=O)[O-])csc1C(=O)OC	-1
O=C(OC(c1ccc2c(c1)OCO2)c1nccc2ccccc12)c1ccco1 (stereo not given)	-4
CC(C)c1cc2ccc1CCc1ccc(cc1)CC2	1
Cc1ccc(NC(=O)Nc2csc3c2CCCC3)c(C)c1	-6
CC(C)(C)NC(=O)c1cc(CN2CCOCC2)on1	-6
CCOc1ccc(NC(=S)NCCO)cc1	11
Cn1c2ccccc2c2nsnc21	5
O=C(Nc1ccc(Br)c2cccnc12)c1cc(F)c(F)cc1Cl	4
CCN=C1CC=CC=C(C(=O)/C=C/c2cccc(OC)c2OC)C1=O	-3
N#CCSc1nc(-c2ccccc2)cc(-c2cccs2)c1C#N	-2
Cc1cc(=O)oc2cc(OC(=O)c3ccc(=O)oc3)ccc12	8
SMILES	RBX1-CUL1 inh
CCOC(=O)C1=C(C)N=c2s/c(=C\c3cc(Br)c(O)c(OC)c3)c(=O)n2C1c1ccc(OC)cc1 (stereo not given)	53*
Cc1ccc(C)c(/C=C2\C(=O)ON=C2c2ccccc2)c1	-1
O=C1CC(=Nc2cccc3cc(S(=O)(=O)O)ccc23)c2ccccc2C1=O	80*
O=C1NC(=S)N(c2cccc(F)c2)C(=O)/C1=C/c1cccn1-c1cccc(C(F)(F)F)c1	7
O=C(O)c1ccc2c(c1)C1C=CCC1C(C1CC=CCC1)N2 (stereo not given)	101*
COC(=O)c1ccc(COc2ccc(-c3nnn(Cc4ccccc4Cl)n3)cc2)cc1	3
CCCOc1ccc(NC(=O)c2occc2C)cc1	-1
Cc1ccsc1CN(C(=O)c1ccc(Br)cc1)C1CCS(=O)(=O)C1 (stereo not given)	-6
CCOC(=O)c1ccc(-c2ccc(/C=C3\C(=O)NN(c4ccc(Br)c5ccccc45)C3=O)o2)cc1	9
CC(=O)NS(=O)(=O)c1ccc(Br)cc1	-3
N#C/C(=C\c1ccco1)C(=O)c1cccs1	57*
Cc1cc(-c2nc3ncccc3o2)ccc1NC(=O)COc1ccccc1C	4
O=C(N/N=C/c1cccc(Cl)c1Cl)c1ccc(Br)cc1	0
Cn1c(=O)c2ccccc2c2c(=O)c(C(=O)c3ccccc3)c(-c3ccccc3)oc21	-4
O=C(NCc1ccon1)c1coc(COc2ccccc2)n1	-10
CCN=C1CC=CC=C(C(=O)/C=C/c2cccc(Cl)c2Cl)C1=O	38*
CN1CC=C2C(C#N)C(=N)C(C#N)(C#N)C(c3ccc(Br)s3)C2C1 (stereo not given)	45*
COc1cc(/C=C2/C(=O)N(c3ccccc3)N=C2C)ccc1OCc1ccc(F)cc1	10
Cc1ccc(CNC(=O)C2CCC(CNS(=O)(=O)c3ccc4c(c3)CCCC(=O)N4)CC2)cc1 (stereo not given)	-7
O=C(N=C(C(=O)N1CCOCC1)C(SCc1ccccc1)c1ccccc1)c1ccccc1 (stereo not given)	2
O=C(c1cc(-c2ccc(Br)cc2)n[nH]1)N1CCN(S(=O)(=O)c2ccc(Cl)s2)CC1	7
CC(=O)c1c(C)oc2c1cc(NS(=O)(=O)c1ccc(Br)cc1)c1ccccc12	3
Cc1ccc(C2=NOC(=O)/C2=C\c2ccc(C)o2)cc1	49*
CN1C(=O)C(O)(CC(=O)c2ccc(Cl)s2)c2ccccc21 (stereo not given)	1
O=C(CSc1nc(-c2ccccc2)no1)N1CCN(c2ccccc2)CC1	-13
SMILES	RBX1-CUL1 inh
ClC(Cc1ccccc1)(Cc1ccccc1)Cn1ccnc1	12
Oc1c(C(c2ccccn2)N2CCN(c3ccccn3)CC2)cc(Cl)c2cccnc12 (stereo not given)	15
COc1cc(/C=C2/C(=O)N(c3ccc(Cl)c(Cl)c3)N=C2C)cc(OC)c1O	2
Cc1cc(C)nc(SCC(=O)Nc2ccc(F)cc2F)n1	-9
Oc1c(Cl)c(Cl)c2c(c1Cl)CC(Nc1ccc3ncccc3c1)O2 (stereo not given)	81*
CC(C)(C)c1ccc(S(=O)(=O)Nc2ccc(Cl)cc2Cl)cc1	-2
CC1=NNC(=O)C1N=Nc1c(C)n(C)n(-c2ccccc2)c1=O (stereo not given)	39*
COc1ccc2c(c1)C(=O)Cc1ccccc1S2	3
COc1ccc(-c2ccc(/C=C(/C#N)S(=O)(=O)c3ccccc3)o2)cc1	29*
Cc1ccc(NC(=O)CN2C(=O)S/C(=C\c3cccn3-c3cccc(C(=O)O)c3)C2=O)c(C)c1	72*
Cc1ccc(-c2nn3c(C)nnc3s2)cc1NC(=O)c1ccc(OC(C)C)cc1	-3
C=CCOc1c(Br)cc(CNC(C)(C)C)cc1OCC	66*
Cc1ccc(-c2cc(C(=O)Nc3ccccc3C(N)=O)c3ccccc3n2)o1	1
CCOC(=O)c1cc(-c2ccc(/C=C3/C(=O)NN(c4ccccc4)C3=O)o2)ccc1Cl	-2
CCOc1cc(/C=C2\N=C(c3ccc(OC)cc3)OC2=O)cc(Br)c1OCC(=O)OC	3
COc1ccc(-n2ccnc2SCC(=O)Nc2nnc(C)s2)cc1	3
O=C(/C=C/c1cccnc1)c1ccc(F)cc1	49*
COc1ccc(CCN2CCc3c(C)c(C#N)c4nc5ccccc5n4c32)cc1OC	-4
Cc1ccc(Sc2ccc(/C=C(\C#N)c3ccc([N+](=O)[O-])cc3)o2)cc1	-3
N#Cc1cc2nc3ccc4ccccc4c3nc2cc1C#N	6
O=C1NC(=O)C(=Cc2cc(Cl)c(OCc3ccc(C(=O)O)cc3)c(Cl)c2)C(=O)N1	-2
Cc1sc(NC(=O)/C=C/c2ccco2)c(C(N)=O)c1C	6
CCCCC(=O)Nc1ccccc1O	4
CCCOc1ccc(C(=O)Nc2cc(-c3nc4cc(C)cc(C)c4o3)ccc2C)cc1	-1
